# Hits are enriched below; roughly 1.8% of the tested compounds scored in any of these assays.
# TRPML1 ag – activates the human TRPML1 channel; AID 624414; hit rate 0.12% among 410,000; TRPML1-expressing cells, Ca2+ dye fluorescence, FDSS; activation, % (no concentration beside the values); Q9GZU1; in the data active = activation above about 50%; inconclusive = mostly about 30% to 49%; also: 0% is about no effect
# Target sequence (Q9GZU1 whole entry, looked up): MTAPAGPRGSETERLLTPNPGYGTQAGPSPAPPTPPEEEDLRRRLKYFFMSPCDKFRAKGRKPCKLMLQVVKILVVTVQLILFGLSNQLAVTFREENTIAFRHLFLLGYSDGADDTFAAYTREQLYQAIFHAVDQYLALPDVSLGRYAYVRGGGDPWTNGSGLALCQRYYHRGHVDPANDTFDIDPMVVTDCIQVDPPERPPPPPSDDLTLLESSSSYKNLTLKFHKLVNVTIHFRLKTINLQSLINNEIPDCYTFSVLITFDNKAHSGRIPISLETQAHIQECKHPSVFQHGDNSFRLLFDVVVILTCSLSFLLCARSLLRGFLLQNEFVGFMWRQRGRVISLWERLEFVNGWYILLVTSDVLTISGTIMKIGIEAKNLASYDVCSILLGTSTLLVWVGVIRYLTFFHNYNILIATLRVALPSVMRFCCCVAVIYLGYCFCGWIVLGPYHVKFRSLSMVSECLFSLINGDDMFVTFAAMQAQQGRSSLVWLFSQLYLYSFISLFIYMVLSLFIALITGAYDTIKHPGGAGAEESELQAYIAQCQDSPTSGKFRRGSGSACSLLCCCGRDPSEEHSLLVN
#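 Calcium fluorescence on an FDSS kinetic reader gave the read-out. Tet-induced TRPML1-DL cells were plated overnight, dye-loaded (Ca8 with quencher, 45-90 min, room temperature, dark), then read 110 s after compound addition, and again 110 s after 4uM final 54-4 (EC80).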
# GLP1R ag – GLP-1 receptor (human) agonism. AID 624172. hit rate 0.007% among 380,000. Potency, µM (highest dose often 45.6 µM), for the others: at the highest dose activation, most hits filed as activators. HEK293 GLP-1R CRE-luciferase, luminescence, 4-6 h; cells express a hypersensitive GLP-1R form. P43220; also: potency is read from the fitted curve at half-maximal effect; % of control where 0% means no effect
# HEK293 tox – cytotoxicity in counter-screen for GLP-1R inverse agonists. HEK293 cAMP-luciferase reporter cells, luminescence, 24 h. Potency, µM (series often up to 38.3 µM), inactives show top-dose activity change, negative = inhibition, usual class: inhibitors. hit rate 0.13% among 410,000. AID 624418;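 also: loss of luciferase light is scored as toxicity; potency is read from the fitted curve at half-maximal effect; % is scaled to controls: 0 for no effect and ±100 for the full control effect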
#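 MLSMR compounds, 24 hr on cells at 37 deg C/5% CO2; luminescence after luciferase reagent (12 min RT). Inhibition counted as the undesired cytotoxic outcome.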
# TRPML1 inh – human mucolipin-1 channel inhibition | hit rate 0.02% among 390,000 | Q9GZU1 | TRPML1-inducible cells, Ca2+ dye fluorescence, FDSS; stronger effect = lower value; inhibition of EC80 agonist-evoked calcium signal | activity change, negative = inhibition, % (concentration not given with the values); in the data active = activity change below about -50%; inconclusive = between about -30% and that limit;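 also: stimulus is agonist 54-4 at its EC80 concentration; % is scaled to controls: 0 for no effect and ±100 for the full control effect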
#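 Tet-induced TRPML1-DL cells loaded with Ca8 no-wash calcium dye were read kinetically on FDSS. Compound addition was followed by EC80 agonist 54-4 (4 uM final); inhibition was read over 110 s.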
# GLP1R inv ag – inverse agonists of human GLP-1 receptor; HEK293 GLP-1R CRE-luciferase, luminescence, 24 h; GLP-1R form is constitutively active; Potency, µM (titrated, usually from 38.3 µM), for inactives: top-dose activity change, negative = inhibition, hits mostly inhibitors; hit rate 1.6% among 410,000; AID 624417; also: potency is read from the fitted curve at half-maximal effect; % is scaled to controls: 0 for no effect and ±100 for the full control effect; nearly all actives have a fitted effect of over 55% in size
#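 Using stably transfected HEK293 (constitutively active GLP-1R, cAMP-luciferase reporter), compounds were incubated 24 hr and luciferase measured by luminescence.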
# * = called active by the depositor; i = inactive; ? = inconclusive; · = no result given. Unless noted, calls follow the shape of the dose curve; as a rule, active = well fitted curve in the direction sought with a large enough effect; inconclusive = small, poorly fitted or top-dose-only effect, or another doubt; inactive = no such curve, though single readings can be large; an effect the other way counts as inactive or inconclusive.
SMILES,TRPML1 ag,GLP1R ag,HEK293 tox,TRPML1 inh,GLP1R inv ag
CN(C)c1ccc(/C=C/c2cnnc3ccccc23)cc1,16.0,·,·,·,·
COc1ccc(Cl)cc1NC(=O)C1CCN(S(=O)(=O)c2ccc3c(c2)CCCN3C(=O)C2CCC2)CC1,-0.6,·,5.2%,5.6,2.3%
CC1(C)CC2CC(C)(CN2S(=O)(=O)c2cccc(C(=O)O)c2)C1 (configuration not stated),-0.7,-5.9%,0.5%,-6.1,-8.3%
CCc1cc2c(CN3CCN(Cc4ccccc4)CC3)cc(=O)oc2cc1O,1.3,?,i,10.1,?
CCOC(=O)c1c(C)[nH]c(C)c1S(=O)(=O)N1CCN(c2cccc(C(F)(F)F)c2)CC1,4.4,·,?,5.0,5.62µM*
CCC(C(=O)Nc1ccc(C(=O)OC)cc1)n1nc(-c2ccc(C)cc2)c2c(c1=O)CCCC2 (configuration not stated),2.7,·,1.8%,-21.0,2.51µM*
c1ccc2c(c1)CCCC2C1=NCCN1 (configuration not stated),-0.4,4.5%,1.4%,22.4,?
O=C(N/N=C/c1ccc(O)cc1)c1ccc(COc2cc(Cl)ccc2Cl)o1,21.8,-3.8%,-27.6%,1.8,1.41µM*
CC1(C)C(=O)N(CC(=O)Nc2cccc(F)c2)c2ccc(S(=O)(=O)N3CCCCC3)cc21,0.5,·,-5.5%,6.1,?
O=c1[nH]c(NCCO)nc2c1C1(CCCC1)Cc1ccccc1-2,-0.7,-10.5%,-14.1%,22.1,-6.3%
N#Cc1nc(-c2ccco2)oc1N1CCN(C(c2ccccc2)c2ccccc2)CC1,0.7,3.2%,-5.0%,-3.6,10µM*
CCC1CN(C(=O)NCc2ccc(F)cc2)c2cc(Cl)ccc2O1 (configuration not stated),1.2,4.8%,1.8%,35.4,10µM*
COc1ccc(S(=O)(=O)Nc2ccc(Cc3ccncc3)cc2)cc1OC,-0.6,8.7%,-8.5%,-1.9,18.8%
Cc1ccc(C(NC(=O)C2CCCCC2)c2c(O)ccc3ccccc23)cc1 (configuration not stated),2.9,-26.2%,?,13.2,4.47µM*
CCc1ccc(NCc2cc3cc4c(cc3n(CC(=O)Nc3ccccc3Cl)c2=O)OCO4)cc1,14.1,12.2%,2.7%,-20.3,19.3%
COCC(=O)OC1CCn2c1nc1c2C(=O)C(C)=C(NC(C)=O)C1=O (configuration not stated),0.9,-13.1%,11.2µM*,22.6,10µM*
CCC[C@H]1CN(c2ccc(Br)cc2)C(=O)[C@@H]1CC(=O)Nc1ccc(OC)cc1,1.6,-1.9%,-7.5%,5.0,7.94µM*
O=C(Nc1cc2ccccc2oc1=O)c1ccccc1,-0.7,-3.3%,0.5%,-3.7,7.94µM*
C[C@@H]1Cc2c(O)c(O)cc(O)c2C(=O)O1,·,-2.8%,3.1%,·,5.5%
CCCNC(=S)N1CCC(Cc2ccccc2)CC1,1.1,2.5%,?,-6.5,7.08µM*
CN(C)S(=O)(=O)c1ccc(C(=O)N2CC(=O)Nc3ccc(Br)cc3C2c2ccc(F)cc2)cc1 (configuration not stated),2.5,·,-1.7%,-17.8,6.2%
O=C1CCN(Cc2nc(-c3ccc(Cl)cc3)no2)CCN1,0.2,0.1%,-0.7%,16.1,4.47µM*
COc1ccc(NS(=O)(=O)c2cccc(C(=O)NCC(c3ccc(OC)cc3)N3CCCC3)c2)cc1 (configuration not stated),2.0,2.4%,-9.1%,17.2,?
COc1cccc(-c2csc(N3CCN(C(=S)Nc4cccc(Cl)c4)CC3)n2)c1,0.5,-6.7%,-7.4%,32.6,10µM*
CCN(Cc1ccccc1)C(=O)CCS(=O)(=O)c1cc(Br)cc2c1N(C(=O)C1CC1)CC2,0.4,·,-5.3%,28.7,-16.4%
CC(OC(=O)c1cc(S(=O)(=O)N2CCOCC2)ccc1F)C(=O)NCC1CCCCC1 (configuration not stated),-0.6,8.4%,5.9%,-15.6,-21.2%
NC(=O)CCC1NC(=O)C(Cc2ccccc2)NC(=O)C(Cc2ccc(O)cc2)NC(=O)CCSSCC(C(=O)N2CCCC2C(=O)NC(CCCN=C(N)N)C(=O)NCC(N)=O)NC(=O)C(CC(N)=O)NC1=O (configuration not stated),·,1.9%,·,·,·

# Compound activity from PubChem.
